PubChem BioAssay (Tox21)
Results filed as inconclusive are left out. The source made the active and inactive calls. Unless noted, calls follow the shape of the dose curve; as a rule, active = well fitted curve in the direction sought with a large enough effect in the repeat runs; inconclusive = weak or mixed curves; inactive = no such curve, though single readings can be large; an effect the other way counts as inactive or inconclusive.

Experiments:
[1] = biological target: Thyrotropin receptor (Homo sapiens) (UniProt P16473); test: qHTS assay to identify small molecule antagonists of the thyroid stimulating hormone receptor (TSHR) signaling pathway (AID 1259385; calls by dose curve; also: nearly all actives have a fitted effect of over 20% in size)
Chain of Thyrotropin receptor (Homo sapiens) (P16473 whole entry, looked up): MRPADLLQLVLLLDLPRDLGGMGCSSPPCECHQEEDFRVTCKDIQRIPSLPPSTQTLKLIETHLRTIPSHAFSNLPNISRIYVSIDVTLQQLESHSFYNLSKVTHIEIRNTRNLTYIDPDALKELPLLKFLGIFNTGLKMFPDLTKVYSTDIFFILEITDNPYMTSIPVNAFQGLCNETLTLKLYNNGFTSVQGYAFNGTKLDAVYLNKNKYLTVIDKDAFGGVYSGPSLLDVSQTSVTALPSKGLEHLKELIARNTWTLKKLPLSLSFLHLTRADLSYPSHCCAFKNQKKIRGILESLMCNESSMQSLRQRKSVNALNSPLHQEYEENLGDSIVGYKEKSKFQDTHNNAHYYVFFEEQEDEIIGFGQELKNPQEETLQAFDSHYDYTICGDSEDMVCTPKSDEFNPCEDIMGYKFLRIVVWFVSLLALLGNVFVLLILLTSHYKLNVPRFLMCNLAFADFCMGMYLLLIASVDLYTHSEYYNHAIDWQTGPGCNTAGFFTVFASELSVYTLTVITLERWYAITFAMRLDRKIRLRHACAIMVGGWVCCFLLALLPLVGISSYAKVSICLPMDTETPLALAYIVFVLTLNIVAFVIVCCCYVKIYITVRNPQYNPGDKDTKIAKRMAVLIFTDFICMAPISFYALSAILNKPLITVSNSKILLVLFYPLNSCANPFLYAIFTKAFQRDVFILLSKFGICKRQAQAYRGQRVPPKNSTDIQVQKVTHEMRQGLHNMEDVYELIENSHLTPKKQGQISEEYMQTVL
In short: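 TSHR-HEK293 cells (800/well) plated 18 h, then compounds with Ro20-1724 and TSH at 1.5 ng/mL final, 30 min at room temperature. cAMP quantified by HTRF (cAMP-d2/anti-cAMP-cryptate, 1 h); 15 concentrations in triplicate.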

[2] = biological target: Progesterone receptor (Homo sapiens) (UniProt P06401); test: qHTS assay to identify small molecule agonists of the progesterone receptor (PR) signaling pathway (AID 1346784; calls by dose curve; also: nearly all actives have a fitted effect of over 30% in size)
Chain of Progesterone receptor (Homo sapiens) (P06401 whole entry, looked up): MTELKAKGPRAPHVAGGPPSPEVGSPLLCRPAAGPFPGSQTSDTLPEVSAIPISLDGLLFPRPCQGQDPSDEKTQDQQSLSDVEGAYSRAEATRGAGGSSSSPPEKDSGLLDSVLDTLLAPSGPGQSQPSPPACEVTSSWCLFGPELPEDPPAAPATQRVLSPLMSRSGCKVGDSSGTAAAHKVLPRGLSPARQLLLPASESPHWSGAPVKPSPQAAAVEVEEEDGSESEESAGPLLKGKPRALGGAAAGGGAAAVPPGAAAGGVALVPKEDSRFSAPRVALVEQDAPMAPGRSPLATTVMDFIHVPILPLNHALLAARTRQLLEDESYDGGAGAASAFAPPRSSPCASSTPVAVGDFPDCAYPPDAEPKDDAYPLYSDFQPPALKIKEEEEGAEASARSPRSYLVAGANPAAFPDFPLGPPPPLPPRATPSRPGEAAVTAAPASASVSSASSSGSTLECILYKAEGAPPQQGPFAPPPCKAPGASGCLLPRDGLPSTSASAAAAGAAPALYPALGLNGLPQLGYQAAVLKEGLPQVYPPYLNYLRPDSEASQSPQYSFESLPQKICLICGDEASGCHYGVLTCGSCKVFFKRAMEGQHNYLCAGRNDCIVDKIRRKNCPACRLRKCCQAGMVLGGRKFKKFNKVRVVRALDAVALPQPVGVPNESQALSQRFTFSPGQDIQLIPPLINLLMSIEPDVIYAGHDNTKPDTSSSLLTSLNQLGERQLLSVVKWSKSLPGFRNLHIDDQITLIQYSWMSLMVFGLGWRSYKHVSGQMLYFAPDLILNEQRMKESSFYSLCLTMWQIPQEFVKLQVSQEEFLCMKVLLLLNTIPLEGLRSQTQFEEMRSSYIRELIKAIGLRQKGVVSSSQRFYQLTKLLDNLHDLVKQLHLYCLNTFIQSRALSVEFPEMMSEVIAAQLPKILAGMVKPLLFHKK
In short: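 The screen uses PR-UAS-bla HEK 293T cells in charcoal-stripped serum (2%). Compounds are applied for 16 hr at 37C after a 6 hr pre-incubation, and reporter activity is detected with a FRET beta-lactamase substrate after 2 hr at room temperature.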

[3] = biological target: Progesterone receptor (Homo sapiens) (UniProt P06401); test: qHTS assay to identify small molecule antagonists of the progesterone receptor (PR) signaling pathway (AID 1346795; active = well fitted inhibition curve with a large enough effect in the signal ratio in the repeat runs, not every such curve was filed as active; the % refers to the signal ratio)
In short: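 After 6 hr plating at 37C in 2% stripped-serum medium, PR-UAS-bla HEK293T cells got compounds, then 1 nM R5020. Sixteen hours later, LiveBLAzer substrate was applied for 2 hr at room temperature and fluorescence was recorded.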

[4] = qHTS assay to identify small molecule agonists of the progesterone receptor (PR) signaling pathway - cell viability counter screen (AID 1346799; calls by dose curve; also: nearly all actives have a fitted effect of over 45% in size)
In short: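 Viability was scored by ATP luminescence (CellTiter-Glo, 30 min, room temperature) in the same wells used for the reporter readout, after 16 hr compound exposure of PR-UAS-bla HEK293T cells.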

[5] = qHTS assay to identify small molecule antagonists of the TGF-beta/Smad signaling pathway - cell viability counter screen (AID 1346824); also: nearly all actives have a fitted effect of over 50% in size
In short: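 SBE-bla HEK 293T cells, incubated overnight, then compound plus 0.25 ng/mL TGF-beta1 (stock added) for 5 hr at 37 C. Viability was read in the same wells by CellTiter-Glo luminescence after 30 min at room temperature.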

[6] = qHTS assay to identify small molecule agonists of the TGF-beta/Smad signaling pathway - cell viability counter screen (AID 1346829); also: top concentration of the series differs between compounds; nearly all actives have a fitted effect of over 45% in size
In short: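 CellTiter-Glo luminescence readout; SBE-bla HEK 293T cells, overnight plating, compound 5 hr at 37 C/5% CO2, then bla substrate 2 hr RT, then CellTiter-Glo 30 min RT.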

[7] = qHTS assay to identify small molecule agonists of the TGF-beta/Smad signaling pathway (AID 1346859; active = well fitted activation curve with a large enough effect in the signal ratio in the repeat runs, not every such curve was filed as active; the % refers to the signal ratio; also: series mostly up to about 77 µM)
In short: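 Dual-wavelength fluorescence (460/530 nm emission) quantified beta-lactamase expression under the Smad binding element in HEK 293T cells following 5 hr compound treatment at 37 C.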

[8] = biological target: Thyrotropin-releasing hormone receptor (Homo sapiens) (UniProt P34981); test: qHTS assay to identify small molecule antagonists of the thyrotropin-releasing hormone receptor (TRHR) signaling pathway (AID 1346877; active = well fitted inhibition curve with a large enough effect in the repeat runs, not every such curve was filed as active; also: series mostly up to about 51 µM)
Chain of Thyrotropin-releasing hormone receptor (Homo sapiens) (P34981 whole entry, looked up): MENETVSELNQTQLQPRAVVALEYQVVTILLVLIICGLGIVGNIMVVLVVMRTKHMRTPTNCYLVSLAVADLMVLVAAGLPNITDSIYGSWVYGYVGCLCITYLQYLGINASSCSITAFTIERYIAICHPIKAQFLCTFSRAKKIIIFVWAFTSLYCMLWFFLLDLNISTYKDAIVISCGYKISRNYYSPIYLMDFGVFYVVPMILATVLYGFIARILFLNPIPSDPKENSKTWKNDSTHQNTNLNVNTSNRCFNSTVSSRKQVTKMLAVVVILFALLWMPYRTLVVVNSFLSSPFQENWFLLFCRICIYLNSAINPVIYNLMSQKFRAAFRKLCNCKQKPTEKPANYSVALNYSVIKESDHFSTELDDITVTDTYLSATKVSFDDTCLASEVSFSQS
In short: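 Antagonism is measured as suppression of the calcium response to 1 nM TRH in TRHR-HEK293 cells that have been dye-loaded for 2 h at 37 °C after overnight plating. Each compound is tested at 15 concentrations in triplicate.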

[9] = biological target: Thyrotropin-releasing hormone receptor (Homo sapiens) (UniProt P34981); test: qHTS assay to identify small molecule agonists of the thyrotropin-releasing hormone receptor (TRHR) signaling pathway (AID 1346891; calls by dose curve;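 also: HEK293 cells expressing TRHR with calcium dye readout; series mostly up to about 58 µM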)
In short: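 Kinetic fluorescence (3 min, 1 s intervals) reported intracellular calcium after compound transfer onto TRHR-Hek293 cells pre-loaded with dye for 2 h at 37 °C.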

[10] = Human pregnane X receptor (PXR) small molecule agonists, qHTS cell viability counter screen (AID 1346977); also: nearly all actives have a fitted effect of over 50% in size
In short: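 HepG2 cells stably carrying the PXR-Luc reporter are cultured with 5% charcoal-stripped FBS and treated with compounds for 24hr. CellTiter-Fluor is added at 23hr and fluorescence is read after 1hr.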

[11] = Caspase-3/7 induction in HepG2 cells by small molecules, qHTS assay (AID 1346978); also: nearly all actives have a fitted effect of over 15% in size
In short: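 Wild-type HepG2 cells, 2,000/well, settled 5 hr at 37 C and 5% CO2, then compound-treated for 17 hr; caspase-3/7 activity read by luminescent Caspase-Glo 3/7 after 30 min at room temperature.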

[12] = Caspase-3/7 induction in CHO-K1 cells by small molecules, qHTS cell viability counter screen (AID 1346979); also: nearly all actives have a fitted effect of over 35% in size
In short: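 Seeding: 1,500 CHO-K1 cells/well. Rest: 5hr, 37C. Treatment: compounds in DMSO, 16hr. Read: CellTiter-Fluor, 1hr, fluorescence.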

[13] = Caspase-3/7 induction in CHO-K1 cells by small molecules, qHTS assay (AID 1346980); also: nearly all actives have a fitted effect of over 15% in size
In short: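 Wild-type CHO-K1 cells exposed to compounds for 17hr at 37 C, 5% CO2. Caspase-3/7 activity then measured by Caspase-Glo 3/7 luminescence after 30min at room temperature.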

[14] = Caspase-3/7 induction in HepG2 cells by small molecules, qHTS cell viability counter screen (AID 1346981); also: series mostly up to about 92 µM; nearly all actives have a fitted effect of over 30% in size
In short: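 Cell viability is measured as a cytotoxicity counter screen alongside the Caspase-Glo 3/7 readout in identical wells. Wild-type HepG2 cells are treated with test compounds for 16 hr at 37 C before CellTiter-Fluor addition and a 1-hr incubation.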

[15] = qHTS assay to identify small molecule antagonists of the progesterone receptor (PR) signaling pathway - cell viability counter screen (AID 1346798); also: series mostly up to about 92 µM; nearly all actives have a fitted effect of over 50% in size
In short: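 Viability was determined by ATP-based luminescence (CellTiter-Glo) in PR-UAS-bla HEK293T cells cultured in 2% charcoal-stripped serum and incubated 16 hr with compounds under R5020 stimulation.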

[16] = biological target: Nuclear receptor subfamily 1 group I member 2 (Homo sapiens) (UniProt O75469); test: Human pregnane X receptor (PXR) small molecule agonists, qHTS assay (AID 1346982); also: nearly all actives have a fitted effect of over 35% in size
Chain of Nuclear receptor subfamily 1 group I member 2 (Homo sapiens) (O75469 whole entry, looked up): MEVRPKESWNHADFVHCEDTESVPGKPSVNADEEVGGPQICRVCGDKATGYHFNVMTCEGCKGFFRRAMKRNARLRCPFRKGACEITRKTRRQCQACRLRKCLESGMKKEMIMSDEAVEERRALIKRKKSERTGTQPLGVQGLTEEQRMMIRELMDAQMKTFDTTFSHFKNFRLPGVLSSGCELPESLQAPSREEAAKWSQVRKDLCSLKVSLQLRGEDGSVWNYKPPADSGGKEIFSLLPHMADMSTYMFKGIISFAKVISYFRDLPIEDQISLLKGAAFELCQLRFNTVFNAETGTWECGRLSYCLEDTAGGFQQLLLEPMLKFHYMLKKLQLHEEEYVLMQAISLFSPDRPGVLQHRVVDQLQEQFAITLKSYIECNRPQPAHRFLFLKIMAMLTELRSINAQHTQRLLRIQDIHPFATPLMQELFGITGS
In short: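 Cells: HepG2 stably carrying PXR-Luc. Medium held 5% charcoal-stripped FBS. Compounds in DMSO added after 5 hr plating, incubated 24 hr, then luminescence quantified with ONE-Glo.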

[17] = qHTS assay to identify small molecule agonists of the estrogen receptor alpha (ER-alpha) signaling pathway in the presence of an antagonist - cell viability counter screen (AID 1259386);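 also: series mostly up to about 92 µM; cells exposed to compounds for 22 h at 37 °C before the viability read; nearly all actives have a fitted effect of over 30% in size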
In short: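 Cytotoxicity was measured in parallel with the ERE-luciferase agonist screen, in the same wells. The cells were VM7Luc4E2, which endogenously express ER-alpha, and treatment was with compounds plus 10.0nM ICI-182,780 for 22hr.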

[18] = biological target: Nuclear receptor subfamily 1 group I member 2 (Rattus norvegicus) (UniProt Q9R1A7); test: Rat pregnane X receptor (rPXR) activation by small molecules, qHTS assay (AID 1346983); conditions: rPXR luciferase reporter cells, One-Glo luminescence, 24 h; max activation: stronger effect = higher value; also: nearly all actives have a fitted effect of over 20% in size
Chain of Nuclear receptor subfamily 1 group I member 2 (Rattus norvegicus) (Q9R1A7 whole entry, looked up): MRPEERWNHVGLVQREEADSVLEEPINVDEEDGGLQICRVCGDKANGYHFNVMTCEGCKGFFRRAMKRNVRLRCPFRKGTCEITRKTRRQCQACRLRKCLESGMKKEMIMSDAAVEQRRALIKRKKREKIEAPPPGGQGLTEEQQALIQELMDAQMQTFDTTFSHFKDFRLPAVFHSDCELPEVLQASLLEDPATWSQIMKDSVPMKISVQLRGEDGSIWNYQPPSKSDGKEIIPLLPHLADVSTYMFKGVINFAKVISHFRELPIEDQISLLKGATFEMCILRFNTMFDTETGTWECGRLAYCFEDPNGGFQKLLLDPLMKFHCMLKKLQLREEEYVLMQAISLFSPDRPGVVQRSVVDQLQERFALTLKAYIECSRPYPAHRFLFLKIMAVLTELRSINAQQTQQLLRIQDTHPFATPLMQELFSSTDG
In short: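 Cell-based rPXR activation assay: rPXR cells, 2,000 per well, rested 5hr at 37 C, then exposed to compounds in DMSO for 24 hr at 37 C. Luciferase activity read by One-Glo luminescence after 30 min at room temperature.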

[19] = biological target: Nuclear receptor subfamily 1 group I member 2 (Homo sapiens) (UniProt O75469); test: CYP3A4 induction through human pregnane X receptor (PXR) by small molecules, qHTS assay (AID 1346984); also: nearly all actives have a fitted effect of over 40% in size
In short: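 Quantitative HTS in DPX-2 cells, i.e. HepG2 transfected with PXR response element and CYP3A4-promoter luciferase. Compounds in DMSO incubated 24hr at 37C; then P450-Glo CYP3A4 substrate, 3uM final, 3hr; One-Glo luminescence.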
% is scaled to controls: 0 for no effect and ±100 for the full control effect.

CCCCNc1ccccc1
inactive: Potency [1] | Potency [2] | Potency [3] | Potency [4] | outcome [5] | outcome [6] | outcome [7] | outcome [8] | outcome [9] | Potency [10] | outcome [11] | Potency [12] | outcome [13] | outcome [14]

COC[C@H](c1ccc(C(F)(F)F)cc1)N1CCN(C2(C)CCN(C(=O)c3c(C)ncnc3C)CC2)C[C@H]1C
inactive: Potency [1] | Potency [2] | Potency [15] | outcome [5] | outcome [6] | outcome [7] | outcome [8] | outcome [9] | Potency [10] | outcome [11] | Potency [12] | outcome [13] | outcome [14] | Potency [16]

CC(C)CCOC(=O)CC(C)C
inactive: outcome [17] | Potency [2] | Potency [3] | Potency [15] | Potency [4] | outcome [5] | outcome [6] | outcome [7] | outcome [8] | outcome [9] | Potency [10] | outcome [11] | Potency [12] | outcome [13] | outcome [14] | Potency [16]

C=C(C)C(=O)OCCCCCCCCCCCCCCCCCC
inactive: activity change, negative = inhibition [1] 0.559% [at 19 µM] | activation [2] 1.29% [at 19 µM] | activity change, negative = inhibition [3] -2.15% [at 18.9 µM] | activity change, negative = cytotoxicity [15] 16.4% [at 18.9 µM] | activity change, negative = cytotoxicity [6] 16.7% [at 15.8 µM] | activation [7] 6.67% [at 15.8 µM] | activity, negative = inhibition [8] -4.03% [at 10.5 µM] | activation [9] -0.148% [at 11.8 µM] | activity change, negative = cytotoxicity [10] -1.38% [at 19 µM] | caspase activation [11] -1.69% [at 19 µM] | activity change, negative = cytotoxicity [12] -0.104% [at 19 µM] | caspase-3/7 activation [13] 0.453% [at 19 µM] | activity change, negative = cytotoxicity [14] -0.0917% [at 19 µM] | activation [16] -0.119% [at 19 µM]

CN1[C@@H]2CC[C@H]1CC(NC(=O)n1c(=O)[nH]c3ccccc31)C2 (stereo partly specified)
inactive: outcome [17] | Potency [2] | Potency [3] | Potency [15] | Potency [4] | outcome [5] | outcome [6] | outcome [7] | outcome [8] | outcome [9] | Potency [10] | outcome [11] | Potency [12] | outcome [13] | outcome [14] | Potency [16]

O=C1CC2(CCCC2)CC(=O)N1
inactive: Potency [1] | Potency [2] | Potency [15] | Potency [4] | outcome [5] | outcome [6] | outcome [7] | outcome [8] | outcome [9] | Potency [10] | outcome [11] | Potency [12] | outcome [13] | outcome [14] | Potency [16]

C=CCn1c(=O)n([C@@H]2O[C@H](CO)[C@@H](O)[C@H]2O)c2nc(N)[nH]c(=O)c21
inactive: Potency [1] | Potency [2] | Potency [3] | Potency [15] | outcome [6] | outcome [7] | outcome [8] | outcome [9] | Potency [10] | outcome [11] | Potency [12] | outcome [13] | outcome [14] | Potency [16] | max activation [18] -4.51% | Potency [19]

O=C(O)c1ccccc1-c1ccc(C(F)(F)F)cc1
inactive: Potency [1] | Potency [2] | Potency [3] | Potency [4] | outcome [5] | outcome [6] | outcome [7] | outcome [8] | outcome [9] | Potency [10] | outcome [11] | outcome [13] | outcome [14] | Potency [16] | max activation [18] -1.61% | Potency [19]
